# Assay outcomes: PubChem BioAssay, National Center for Advancing Translational Sciences (NCATS)
# Shown are actives, neighbours in structure and some others; about 19% of the full set was active somewhere.
# DT40 TDP1 CPT: DT40-hTDP1 cell growth loss with CPT; chicken DT40 Tdp1-/-;hTDP1 cells + 20 nM CPT, ATP luminescence, 48 h; Potency, µM (series often up to 46.2 µM), usual class: inhibitors; 12% of 420,000 active; also: nearly all actives have a fitted effect of over 55% in size
#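 Chicken DT40 Tdp1-/- cells complemented with human TDP1, 400 cells/well, exposed to compounds plus 20 nM camptothecin for at least 48 h at 37 C; viability read as ATP content by CellTiter-Glo luminescence.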
# TDP1 inh: blocks human tyrosyl-DNA phosphodiesterase 1 | recombinant TDP1, AlphaScreen DNA substrate cleavage | 0.28% of 350,000 active | Potency, µM (highest dose often 130 µM), actives largely listed as inhibitors | Q9NUW8; also: nearly all actives have a fitted effect of over 40% in size
#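 Recombinant human Tdp1 (E. coli-expressed, 1 nM final) preincubated with compounds 15 min at room temperature, then 5'-biotin/3'-phosphotyrosine-FITC DNA substrate (15 nM final) added for 5 min. AlphaScreen beads (10 ug/ml final) added 10 min; cleavage lowers signal.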
# TDP1 cell noCPT: qHTS for Inhibitors of human tyrosyl-DNA phosphodiesterase 1 (TDP1): qHTS in cells in absence of CPT; DT40 Tdp1-/- hTDP1 cells, no CPT, ATP luminescence, 48 h; Potency, µM (titrated, usually from 46.2 µM), hits mostly inhibitors; 15% of 420,000 active; AID 686978, 2013; also: nearly all actives have a fitted effect of over 55% in size
#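 Stably hTDP1-transfected Tdp1-null chicken DT40 cells were treated with library compounds minus camptothecin and grown for at least 48 hr at 37 °C, after which cellular ATP was quantified by luminescence.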
# RORgamma inh: inhibitors of mouse ROR gamma transcriptional activity; P51450; Drosophila S2 Gal4-RORgamma UAS-luciferase reporter, 20 h; Potency, µM (highest dose often 53.6 µM), hits mostly inhibitors; 5.4% of 310,000 active; AID 2551; also: nearly all actives have a fitted effect of over 60% in size
# Target sequence (P51450 whole entry, looked up, the tested form may be a part): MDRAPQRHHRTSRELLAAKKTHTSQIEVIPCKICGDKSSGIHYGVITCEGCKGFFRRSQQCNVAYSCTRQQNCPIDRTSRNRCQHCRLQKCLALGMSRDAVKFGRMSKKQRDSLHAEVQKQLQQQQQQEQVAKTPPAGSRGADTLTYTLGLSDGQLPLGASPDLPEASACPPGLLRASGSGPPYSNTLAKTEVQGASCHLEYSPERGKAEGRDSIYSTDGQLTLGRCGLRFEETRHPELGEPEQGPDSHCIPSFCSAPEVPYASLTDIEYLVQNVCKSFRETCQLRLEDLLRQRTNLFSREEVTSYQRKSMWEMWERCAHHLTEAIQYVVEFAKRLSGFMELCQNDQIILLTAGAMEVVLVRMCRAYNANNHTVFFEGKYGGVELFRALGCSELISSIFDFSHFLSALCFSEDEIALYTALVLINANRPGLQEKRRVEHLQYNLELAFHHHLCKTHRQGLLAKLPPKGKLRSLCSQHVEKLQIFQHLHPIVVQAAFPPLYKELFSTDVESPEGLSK
#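 Stably transfected Drosophila Schneider cells are the test system, with ROR gamma fused to Gal4 and luciferase under UAS control; luminescence is read after 20 hr of 700 uM copper sulfate induction at ambient temperature.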
# VP16 counter: counter-screen for ROR gamma inhibitors: Gal4-VP16 reporter; 3.5% of 310,000 active; AID 2546; Drosophila S2 Gal4-VP16 UAS-luciferase, luminescence, 20 h; Potency, µM (doses to about 53.6 µM), most hits filed as inhibitors;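 also: Gal4-VP16 expression switched on by copper sulfate through the metallothionein promoter; nearly all actives have a fitted effect of over 50% in size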
# A number is an active result; - = inactive; ? = inconclusive; . = not tested or not shown; [ ] = remark or other dose. Calls follow the shape of the dose curve; as a rule, active = well fitted curve in the direction sought with a large enough effect; inconclusive = small, poorly fitted or top-dose-only effect, or another doubt; inactive = no such curve, though single readings can be large; an effect the other way counts as inactive or inconclusive.
SMILES,DT40 TDP1 CPT,TDP1 inh,TDP1 cell noCPT,RORgamma inh,VP16 counter
Cc1csc(NC(=O)Cn2nc(C)c([N+](=O)[O-])c2C)n1,-,-,-,-,-
COc1cccc2sc(Nc3nnc(-c4cccs4)o3)nc12,3.7µM,-,8.2µM,1.4µM,2µM
Cc1cc(/C=N/NC(N)=S)c(C)n1-c1ccc(Cl)cc1,11.6µM,-,18.4µM,0.447µM,1.12µM
COc1ccc(C2=C(C)CC(C)(C)NC2=O)cc1OC,-,-,-,-,-
CC(C)N(C(C)C)S(=O)(=O)c1ccc(NN)nc1,?,-,?,14µM,?
Nc1nnc(SCc2ccc(Cl)cc2)s1,-,-,-,?,-
CCc1cc(C(=O)OC)c(NC(=O)CC2NCCNC2=O)s1 (stereo unspecified),-,-,-,-,-
Cc1cc(=O)n2nc(N3CCCC(C(=O)NCCc4ccccc4)C3)sc2n1 (stereo unspecified),-,-,-,-,-
CCCCn1cnc2c(SCc3cccc(F)c3)nc(N)nc21,-,.,?,.,.
Cn1c(=O)nc2n(Cc3ccccc3)c3cccc(Cl)c3cc-2c1=O,?,-,29µM,-,-
O=C(CSc1nnc(-c2cccnc2)o1)c1cc2ccccc2oc1=O,?,-,?,?,4µM
Cc1ccc(C)c(OCCC(=O)NCCc2ccc(F)cc2)c1,?,-,?,-,-
CCc1cc2c(=O)n(CC(=O)NCCc3ccc(OC)c(OC)c3)cnc2s1,-,-,-,-,-
Cc1ccc(C(=O)N2[C@@H]3CN(C)C(=O)[C@@]2(C)[C@H]2C(=O)N(Cc4ccccc4)C(=O)[C@@H]32)cc1,-,.,-,.,.
COC(=O)CCCCCN1C(=O)/C(=C\c2ccncc2)SC1=S,?,-,?,?,?
O=C(NC1CCCC1)C(c1ccc(F)cc1)N(Cc1ccc(Cl)cc1)C(=O)CCl (stereo unspecified),3.3µM,-,4.1µM,-,-
O=C(CSc1nnc(COc2ccc(Br)cc2)o1)N1CCOCC1,-,-,18µM,-,-
CCc1cccc(NC(=O)c2cc3c(=O)[nH]c4ccccc4c3n2C)c1,?,-,18µM,.,.
Cc1cc2c(cc1C)N(C(=O)CCl)CC(=O)N2,2.3µM,.,2.6µM,.,.
O=c1ccn(CCCBr)c(=O)[nH]1,-,-,-,-,-
COc1ccc(CC2S/C(=N/N=C/c3ccccc3O)NC2=O)cc1 (stereo unspecified),3.26µM,-,0.92µM,5.62µM,?
O=C(NC(c1ccc(Cl)cc1)c1cnccn1)C1CCN(CCCOc2ccccc2)CC1 (stereo unspecified),23µM,.,21µM,.,.
Nc1cc(=O)[nH]c(SCC(=O)Nc2ccc(Cl)c(Cl)c2)n1,-,-,-,-,-
CC(=O)NCCNc1ccnc(-c2ccccc2C)n1,-,.,-,-,-
Cc1c(C)c2ccc(OCC(=O)Nc3ccc(N4CCC(C)CC4)cc3)cc2oc1=O,-,-,-,-,-
SMILES,DT40 TDP1 CPT,TDP1 inh,TDP1 cell noCPT,RORgamma inh,VP16 counter
N=c1c(C(=O)NC2CCCCC2)cc2c(=O)n3ccccc3nc2n1Cc1cccnc1,-,-[0.0935 µM],-,-,-
Cc1ccc(NC(=O)CSc2nnc(COc3ccc(C#N)cc3)n2-c2ccccc2)cc1C,?,-,?,-,-
CCOc1ccccc1NC(=O)C(C)SCc1ccccc1 (stereo unspecified),-,.,-,-,-
CCOC(=O)[C@]12CCCC=C1N(CCC1=CCCCC1)C(=O)[C@H](CC(=O)NCCC(C)C)C2,15µM,.,12µM,.,.
COc1ccc(C2NC(=O)NC(C)=C2C(=O)OCc2ccc3c(c2)OCO3)cc1OC (stereo unspecified),?,-,?,-,-
O=C(O)c1cccc(-n2sc3ccccc3c2=O)c1,?,-,?,.,.
NNC(=S)NCc1ccc2c(c1)OCO2,?,-,?,7.9µM,8.9µM
CC1(C)CC(=O)C2=C(C1)Nc1ccccc1NC2c1ccc(F)c(F)c1 (stereo unspecified),?,.,-,-,-
COc1ccc2[nH]cc(CCNc3ncncc3-c3ccc(N(C)C)cc3)c2c1,?,-,?,-,-
Cc1cccc(-c2noc(CSc3ccccc3)n2)c1,-,.,-,-,-
O=C(c1ccco1)[C@@H]1[C@@H]2C(=O)N(c3ccc(F)cc3)C(=O)[C@@H]2[C@H]2C=Cc3ccccc3N21,6.5µM,-,18µM,?,?
CCN(CC)c1ccc(S(=O)(=O)N2CCCCC2)cc1NC(=O)C1CSC2(C)CCC(=O)N12 (stereo unspecified),?,-,9.2µM,.,.
COc1ccccc1NS(=O)(=O)c1ccc2oc(SC(C)C(=O)N3CCNC3=O)nc2c1 (stereo unspecified),14.6µM,-,?,.,.
CCCCCn1nc(C(=O)OCC(=O)c2c(N)n(C)c(=O)n(C)c2=O)c2ccccc2c1=O,?,-,21µM,-,-
COc1ccc(Cl)cc1NC(=O)CN(C)C(=O)c1cc2c(F)cccc2s1,10µM,-,6.5µM,.,.
Cc1ccc(-c2nc(N/N=C/c3ccncc3)c3ccccc3n2)cc1,21µM,-,18µM,?,0.28µM
FC(F)(F)c1ccccc1NC(=S)NC1CCN(Cc2ccccc2)CC1,?,-,-,-,-
N#Cc1c[nH]n2c(=O)c3c(nc12)CCCC3,.,-,.,-,-
Cc1ccc(SCC(=O)Nc2ccc(O)c(-c3nc4cc(C)ccc4o3)c2)cc1,?,-,20.6µM,.,.
Cc1c(Cl)c(-c2n[nH]c(=S)n2Cc2ccco2)nn1C,-,-,-,11.2µM,-
C=CCOC(=O)C1=C(C)NC(SCC)=C(C#N)C1c1ccc(Cl)cc1 (stereo unspecified),0.73µM,-,0.52µM,-,-
CC1CCc2c(sc3nnn(Cc4ccc(F)cc4)c(=O)c23)C1 (stereo unspecified),3.3µM,-,26µM,.,.
CS(=O)(=O)N(CC(=O)N/N=C/c1cccc2c1OCCO2)c1ccccc1Br,-,-,-,-,-
O=S(=O)(NCc1ccncc1)c1ccccc1,23.1µM,-,8.2µM,-,15.8µM
CC(C)=CCC/C(C)=C/Cc1c(O)ccc(C(=O)/C=C/c2ccc(O)cc2)c1O,?,-,21µM,-,?
SMILES,DT40 TDP1 CPT,TDP1 inh,TDP1 cell noCPT,RORgamma inh,VP16 counter
CC(=O)NN1C(=O)/C(=C\c2ccc(Br)o2)SC1=S,?,-,16µM,-,?
CC(C)CC(=O)Nc1nc(=S)ss1,?,-,10µM,-,-
COc1ccc(-c2noc(-c3ccc(NCC4CCCO4)c([N+](=O)[O-])c3)n2)cc1 (stereo unspecified),-,-,?,.,.
Cc1ccc(C(OCC(C)(C)C[N+](C)(C)C)c2ccccc2)cc1 (stereo unspecified),5.8µM,-,5.17µM,-,-
c1ccc(CNc2ncnc3sc4c(c23)CCC4)nc1,?,-,15µM,-,-
CO[C@H]1COC(=O)[C@H](C)NC(=O)C/C=C\[C@@H](C)[C@H](OC)COC(=O)C/C=C\[C@@H]1C,.,-[21 µM],.,-[10 µM],-[10 µM]
